# Measured values taken from PubChem BioAssay AID1159580 (chemical genetic matrix, 2015).
# Among all 5,500 compounds or so, about 2,000 (36%) were called active. Another 18% or so got no clear call; they are omitted. The list shows a part of the results. A number with no mark means an inactive call. Cut-off read from the data, not from the text of the source: active = normalized growth mostly below about 0.91 (no sharp cut-off); inconclusive = no clear call, values can overlap the other calls; inactive = mostly above about 0.92.
# Assay: chemical genetic growth profiling, strain panel (AID 1159580);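 note: tested at 20 µM; growth read once vehicle control cultures reached saturation at 30 °C; 1 = growth at the plate median or of vehicle wells; lower values mean less growth of the strain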
# Conditions: S. cerevisiae deletion strains, growth OD
compound,measurement,setting,value
CCOc1ccc(C(=O)c2ccc(OC)c(O)c2O)cc1,normalized growth,"locus YAL021C, strain ccr4, active compounds read low",0.958
same,normalized growth,"locus YAL026C, strain drs2, active compounds read low",0.966
same,normalized growth,"locus YAL030W, strain snc1, active compounds read low",1.02
same,normalized growth,"locus YBL061C, strain skt5, active compounds read low",0.994
same,normalized growth,"locus YBR009C, strain hhf1, active compounds read low",0.962
same,normalized growth,"locus YBR023C, strain chs3, active compounds read low",0.977
same,normalized growth,"locus YBR171W, strain sec66, active compounds read low",1.02
same,normalized growth,"locus YBR231C, strain swc5, active compounds read low",0.939
same,normalized growth,"locus YBR279W, strain paf1, active compounds read low",0.973
same,normalized growth,"locus YCL011C, strain gbp2, active compounds read low",0.991
same,normalized growth,"locus YCL016C, strain dcc1, active compounds read low",0.973
same,normalized growth,"locus YCL061C, strain MRC1, active compounds read low",0.993
same,normalized growth,"locus YCL069W, strain vba3, active compounds read low",1.01
same,normalized growth,"locus YCR088W, strain abp1, active compounds read low",1.02
same,normalized growth,"locus YDL005C, strain med2, active compounds read low",1.05
same,normalized growth,"locus YDL040C, strain nat1, active compounds read low",1.01
same,normalized growth,"locus YDR001C, strain nth1, active compounds read low",1.03
same,normalized growth,"locus YDR069C, strain doa4, active compounds read low",0.974
same,normalized growth,"locus YDR137W, strain rgp1, active compounds read low",0.913
same,normalized growth,"locus YDR159W, strain sac3, active compounds read low",1.05
same,normalized growth,"locus YDR195W, strain ref2",1.15 [resistant] (active)
same,normalized growth,"locus YDR297W, strain sur2, active compounds read low",1.01
same,normalized growth,"locus YDR334W, strain swr1, active compounds read low",1.02
same,normalized growth,"locus YDR335W, strain msn5, active compounds read low",0.993
same,normalized growth,"locus YDR392W, strain spt3, active compounds read low",0.795
same,normalized growth,"locus YEL003W, strain gim4, active compounds read low",0.964
same,normalized growth,"locus YEL037C, strain rad23, active compounds read low",1.01
same,normalized growth,"locus YEL061C, strain CIN8 (second series), active compounds read low",1.02
same,normalized growth,"locus YER015W, strain faa2, active compounds read low",0.934
same,normalized growth,"locus YER016W, strain bim1, active compounds read low",1.01
same,normalized growth,"locus YER111C, strain swi4, active compounds read low",1.03
same,normalized growth,"locus YER155C, strain BEM2 (second series), active compounds read low",0.842 (active)
same,normalized growth,"locus YFR010W, strain ubp6, active compounds read low",1.01
same,normalized growth,"locus YGL167C, strain pmr1, active compounds read low",0.997
same,normalized growth,"locus YGL173C, strain kem1, active compounds read low",0.999
same,normalized growth,"locus YGL227W, strain vid30, active compounds read low",1.03
same,normalized growth,"locus YGL240W, strain doc1, active compounds read low",0.982
same,normalized growth,"locus YGL253W, strain hxk2, active compounds read low",1
same,normalized growth,"locus YHR013C, strain ard1, active compounds read low",0.961
same,normalized growth,"locus YHR027C, strain rpn1, active compounds read low",1.01
same,normalized growth,"locus YHR030C, strain SLT2, active compounds read low",0.892
same,normalized growth,"locus YHR079C, strain IRE1, active compounds read low",0.913
same,normalized growth,"locus YHR142W, strain chs7, active compounds read low",0.963
same,normalized growth,"locus YJL092W, strain hpr5, active compounds read low",1.02
same,normalized growth,"locus YJL095W, strain BCK1 (second series), active compounds read low",0.987
same,normalized growth,"locus YJL095W, strain BCK1, active compounds read low",0.923
same,normalized growth,"locus YJL115W, strain asf1, active compounds read low",1.04
same,normalized growth,"locus YJL129C, strain trk1, active compounds read low",1.04
same,normalized growth,"locus YJL154C, strain vps35, active compounds read low",1.03
same,normalized growth,"locus YJL164C, strain tpk1, active compounds read low",0.964
same,normalized growth,"locus YJL166W, strain qcr8, active compounds read low",0.959
same,normalized growth,"locus YJL187C, strain SWE1, active compounds read low",1
same,normalized growth,"locus YJR066W, strain TOR1, active compounds read low",0.826
same,normalized growth,"locus YKL160W, strain elf1, active compounds read low",0.951
same,normalized growth,"locus YKR026C, strain gcn3, active compounds read low",1.03
same,normalized growth,"locus YKR091W, strain srl3, active compounds read low",1.02
same,normalized growth,"locus YLL001W, strain dnm1, active compounds read low",0.981
same,normalized growth,"locus YLL026W, active compounds read low",1.03
same,normalized growth,"locus YLL041C, strain sdh2, active compounds read low",1.01
same,normalized growth,"locus YLR027C, strain aat2, active compounds read low",0.986
same,normalized growth,"locus YLR113W, strain HOG1, active compounds read low",0.953
same,normalized growth,"locus YLR221C, strain rsa3, active compounds read low",0.977
same,normalized growth,"locus YLR258W, strain gsy2, active compounds read low",1
same,normalized growth,"locus YLR262C, strain YPT6 (second series), active compounds read low",0.875
same,normalized growth,"locus YLR320W, strain mms22, active compounds read low",0.949
same,normalized growth,"locus YLR342W, strain FKS1, active compounds read low",0.958
same,normalized growth,"locus YLR357W, strain rsc2, active compounds read low",0.949
same,normalized growth,"locus YLR370C, strain arc18, active compounds read low",1.02
same,normalized growth,"locus YLR384C, strain iki3, active compounds read low",1.02
same,normalized growth,"locus YML120C, strain ndi1, active compounds read low",0.997
same,normalized growth,"locus YMR058W, strain fet3, active compounds read low",0.818 (active)
same,normalized growth,"locus YMR125W, strain sto1, active compounds read low",1.02
same,normalized growth,"locus YMR129W, active compounds read low",1.01
same,normalized growth,"locus YMR205C, strain PFK2, active compounds read low",1.01
same,normalized growth,"locus YMR231W, strain pep5, active compounds read low",0.992
same,normalized growth,"locus YNL071W, strain lat1, active compounds read low",0.972
same,normalized growth,"locus YNL183C, strain NPR1, active compounds read low",0.866
same,normalized growth,"locus YNL209W, strain ssb2, active compounds read low",0.909 (active)
same,normalized growth,"locus YNL248C, strain rpa49, active compounds read low",1.03
same,normalized growth,"locus YNL322C, strain KRE1 (second series), active compounds read low",1.03
same,normalized growth,"locus YNR049C, strain mso1, active compounds read low",1.06
same,normalized growth,"locus YOR001W, strain rrp6, active compounds read low",0.996
same,normalized growth,"locus YOR070C, strain gyp1, active compounds read low",0.989
same,normalized growth,"locus YOR080W, strain dia2, active compounds read low",1.04
same,normalized growth,"locus YOR083W, strain WHI5, active compounds read low",0.953
same,normalized growth,"locus YOR106W, strain vam3, active compounds read low",0.892
same,normalized growth,"locus YOR231W, strain MKK1, active compounds read low",0.94
same,normalized growth,"locus YOR265W, strain rbl2, active compounds read low",1.01
same,normalized growth,"locus YOR270C, strain vph1, active compounds read low",0.918
same,normalized growth,"locus YOR290C, strain snf2, active compounds read low",0.955
same,normalized growth,"locus YPL051W, strain arl3, active compounds read low",0.878 (active)
same,normalized growth,"locus YPL078C, strain atp4, active compounds read low",0.957
same,normalized growth,"locus YPL106C, strain sse1, active compounds read low",0.957
same,normalized growth,"locus YPL240C, strain hsp82, active compounds read low",1.01
same,normalized growth,"locus YPL256C, strain CLN2, active compounds read low",0.954
